Assay results taken from article PMC5540273 (PLoS ONE, 2017).

Key:
Details in all cases: concentration: 1 μM, replicates: in singlicate; n = 1
[1] = system: CSNK1G1
[2] = system: CSNK1G2
[3] = system: CSNK1G3
[4] = system: CSNK2A1
[5] = system: CSNK2A2
[6] = system: T1, CTK
T1 construct: gene MATK

[7] = system: DAPK1
[8] = system: DAPK2
[9] = system: DAPK3
[10] = system: T2, DCAMKL1
T2 construct: gene DCLK1

[11] = system: T3, DCAMKL2
T3 construct: gene DCLK2

[12] = system: T4, DCAMKL3
T4 construct: gene DCLK3

[13] = system: DDR1
[14] = system: DDR2
[15] = system: T5, DLK
T5 construct: gene MAP3K12

[16] = system: T6, DMPK2
T6 construct: gene CDC42BPG

[17] = system: DMPK
[18] = system: T7, DRAK1
T7 construct: gene STK17A

[19] = system: T8, DRAK2
T8 construct: gene STK17B

[20] = system: DYRK1A
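Also: KINOMEscan kinase panel screen.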

| SMILES | %Inh [1] [%] | %Inh [2] [%] | %Inh [3] [%] | %Inh [4] [%] | %Inh [5] [%] | %Inh [6] [%] | %Inh [7] [%] | %Inh [8] [%] | %Inh [9] [%] | %Inh [10] [%] | %Inh [11] [%] | %Inh [12] [%] | %Inh [13] [%] | %Inh [14] [%] | %Inh [15] [%] | %Inh [16] [%] | %Inh [17] [%] | %Inh [18] [%] | %Inh [19] [%] | %Inh [20] [%] |
| --- | --- | --- | --- | --- | --- | --- | --- | --- | --- | --- | --- | --- | --- | --- | --- | --- | --- | --- | --- | --- |
| COc1cccc(NC(=O)NC2CCN(c3ccnc(Nc4cc(OC)c(OC)c(OC)c4)n3)C2)c1 (stereo not shown) [GSK1379763] | 0 | 0 | 14 | 12 | 7 | 0 | 5 | 0 | 17 | 0 | 0 | 0 | 22 | 24 | 46 | 27 | 0 | 0 | 0 | 0 |
| C[C@@H](Oc1cc(-n2cnc3cc(-c4ccnc(NCCS(C)(=O)=O)c4)ccc32)sc1C(N)=O)c1ccccc1Cl [GSK907232] | 13 | 0 | 14 | 16 | 37 | 5 | 64 | 12 | 17 | 26 | 1 | 0 | 0 | 0 | 12 | 0 | 0 | 0 | 4 | 31 |
| O=C(Nc1cccc(-c2nn3ccccc3c2-c2ccnc(Nc3cccc(F)c3)n2)c1)c1c(F)ccc(F)c1Cl [GSK357952] | 0 | 0 | 25 | 41 | 12 | 15 | 0 | 0 | 0 | 3 | 7 | 1 | 100 | 82 | 3 | 19 | 0 | 3 | 0 | 6 |
| CCCCc1nn2ncccc2c1-c1ccnc(Nc2ccc(N3CCN(C)CC3)cc2)n1 [GW684941] | 0 | 0 | 0 | 0 | 7 | 13 | 0 | 0 | 17 | 17 | 25 | 2 | 100 | 96.2 | 47 | 50 | 0 | 5 | 0 | 17 |
| O=C(Nc1n[nH]c2cc(-c3ccoc3)ccc12)C1CC1 [SB-738481] | 0 | 0 | 12 | 35 | 66 | 25 | 6 | 0 | 0 | 2 | 0 | 0 | 0 | 5 | 0 | 24 | 0 | 24 | 0 | 61 |
| CN1CCN(CCCNc2nccc(-c3c(-c4ccc(F)cc4)nn4cc(C(F)(F)F)ccc34)n2)CC1 [GW621581] | 0 | 0 | 16 | 0 | 0 | 0 | 0 | 0 | 100 | 0 | 0 | 25 | 100 | 81 | 16 | 0 | 0 | 33 | 0 | 5 |
| Oc1cc(Nc2ccnc3cc(I)ccc23)ccc1F [GW552771] | 0 | 0 | 0 | 23 | 0 | 6 | 0 | 0 | 30 | 0 | 0 | 0 | 14 | 19 | 32 | 0 | 0 | 0 | 6 | 36 |
| CN(C)Cc1ccc(-c2ccc3c(Nc4ccc(Oc5ccccn5)cc4)ccnc3c2)o1 [GW567148] | 0 | 0 | 0 | 0 | 0 | 16 | 0 | 0 | 0 | 14 | 0 | 0 | 38 | 45 | 69 | 0 | 0 | 4 | 0 | 13 |
| COCCOCCOc1cc2ncc3c4ccc(C#N)cc4[nH]c3c2cc1OC | 0 | 24 | 17 | 75 | 95.3 | 0 | 0 | 7 | 15 | 20 | 14 | 66 | 0 | 0 | 71 | 0 | 3 | 100 | 100 | 99 |
| CC(C)c1nc(-c2cccc(NS(=O)(=O)c3c(F)cccc3F)c2F)c(-c2ccnc(Nc3ccc(N4CCOCC4)nc3)n2)s1 [GSK2008607] | 21 | 0 | 6 | 7 | 32 | 55 | 2 | 1 | 34 | 57 | 46 | 82 | 99.3 | 88 | 93.2 | 20 | 0 | 0 | 0 | 0 |
| Cl.Cl.NCC(C(=O)Nc1cc(Br)c(-c2ccnc3[nH]ccc23)s1)c1ccccc1 (stereo not shown) [GSK1269851] | 0 | 4 | 35 | 79 | 73 | 7 | 0 | 0 | 15 | 9 | 3 | 0 | 0 | 0 | 4 | 0 | 27 | 98.8 | 0 | 50 |
| Fc1ccc(-c2ncn(C3CCNCC3)c2-c2ccnc(Oc3ccc(-c4ccccc4)cc3)n2)cc1 [SB-245391] | 30 | 78 | 49 | 0 | 7 | 37 | 14 | 5 | 22 | 10 | 3 | 18 | 2 | 10 | 7 | 86 | 5 | 0 | 15 | 0 |
| COC(=O)Nc1nc2ccc(Oc3ccc(NC(=O)Nc4cc(C(F)(F)F)ccc4F)cc3)cc2n1C.Cl [GW692089] | 6 | 0 | 12 | 0 | 1 | 0 | 0 | 0 | 0 | 6 | 0 | 9 | 100 | 99.9 | 31 | 0 | 0 | 0 | 9 | 2 |
| Cl.NC(=O)c1cccc(Nc2nccc(Nc3ccc(Oc4c(Cl)cccc4Cl)c(Cl)c3)n2)c1 [GW659009] | 0 | 2 | 7 | 3 | 45 | 34 | 24 | 8 | 44 | 0 | 0 | 0 | 0 | 0 | 0 | 64 | 0 | 0 | 0 | 3 |
| COc1cc2c(cc1OCCN1CCNCC1)ncc1c3ccc(C#N)cc3[nH]c21 | 0 | 0 | 4 | 63 | 92.4 | 15 | 14 | 4 | 4 | 38 | 3 | 4 | 0 | 1 | 85 | 0 | 5 | 99.5 | 99.6 | 93.1 |
| CC(C)(C)c1ccc2nccc(Nc3cccc(O)c3)c2c1 [GW856795] | 36 | 0 | 0 | 0 | 0 | 0 | 16 | 0 | 0 | 14 | 0 | 0 | 62 | 47 | 16 | 0 | 3 | 5 | 1 | 0 |
| Clc1ccc(-c2nn3ncccc3c2-c2ccnc(Nc3ccc4c(c3)OCCO4)n2)cc1 [GW829116] | 0 | 42 | 23 | 0 | 8 | 36 | 0 | 0 | 0 | 7 | 0 | 0 | 98.5 | 95.9 | 0 | 92.9 | 0 | 0 | 0 | 0 |
